This is a sample that favours compounds with a hit; in the whole collection about 2.4% have one here.
Cruzain Triton = cruzain (T. cruzi) inhibition with detergent; P25779; purified cruzain, Z-FR-AMC fluorescence, 0.01% Triton; Potency, µM, most hits filed as inhibitors; 0.43% of 200,000 active; also: nearly all actives have a fitted effect of over 40% in size
Target sequence (P25779 123-467 limits assumed): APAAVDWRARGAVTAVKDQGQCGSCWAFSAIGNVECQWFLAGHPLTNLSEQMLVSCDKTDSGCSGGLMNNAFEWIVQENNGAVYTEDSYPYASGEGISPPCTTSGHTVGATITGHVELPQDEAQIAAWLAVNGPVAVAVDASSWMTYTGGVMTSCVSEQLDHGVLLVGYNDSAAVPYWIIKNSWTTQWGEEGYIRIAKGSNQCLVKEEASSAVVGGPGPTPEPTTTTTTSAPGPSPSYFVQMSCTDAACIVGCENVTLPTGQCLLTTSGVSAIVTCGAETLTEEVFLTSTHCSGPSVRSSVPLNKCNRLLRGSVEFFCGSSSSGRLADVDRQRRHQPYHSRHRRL
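Detergent-containing arm of a paired screen for aggregation-based inhibition: 0.01% Triton X-100 present. Cruzain at 1.5 nM cleaved 2 uM Z-FR-AMC at pH 5.5 with 5 mM DTT; AMC fluorescence gain over 60 s measured activity.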
Cruzain inh noDet = blocks cruzain activity in detergent-free assay. P25779. purified cruzain, Z-FR-AMC fluorescence, no detergent. Potency, µM, actives largely listed as inhibitors. 2.3% of 200,000 active; also: nearly all actives have a fitted effect of over 40% in size
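Detergent-free condition (0.00005% Triton X-100) in acetate buffer pH 5.5 with DTT. 1.5 nM enzyme and compound were pre-mixed 15 min, then 2 uM Z-FR-AMC substrate added; reaction progress from fluorescence change between first and third reads (60 s).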
Large screens that a line does not name were inactive. Calls follow the shape of the dose curve; as a rule, active = well fitted curve in the direction sought with a large enough effect; inconclusive = small, poorly fitted or top-dose-only effect, or another doubt; inactive = no such curve, though single readings can be large; an effect the other way counts as inactive or inconclusive.

COc1ccc(N2C(=O)CCSC23C(=O)N(Cc2ccc(F)cc2)c2ccccc23)cc1 (stereo not given)	none
Cc1nc(NC(=O)COC(=O)CCc2nc3ccccc3s2)c(Cl)cc1Cl	none
Cc1cc(NC(=O)CSc2nc(C(C)C)nc3sc(C)c(C)c23)no1	none
NC(=S)N=Nc1c(O)n(Cc2ccc(F)cc2)c2ccccc12	Cruzain Triton 12.6µM, Cruzain inh noDet inconclusive
CC1=CC(C)(C)n2c(O)c(N=NC(N)=S)c3c(C)ccc1c32	Cruzain Triton inconclusive, Cruzain inh noDet 20µM
Cc1cccn2c(=O)c3cc(C(=O)NCC4CCCO4)c(=N)n(CCN4CCOCC4)c3nc12 (stereo not given)	none
CCc1ccccc1NC(=O)CCCN1C(=O)COc2ccc(C)cc21	none
CCOC(=O)c1c(C)[nH]c(C=O)c1Cc1cccc(Cl)c1	none
O=C(Oc1ccc(OC(=O)c2ccco2)c(S(=O)(=O)c2ccc(Br)cc2)c1)c1ccco1	Cruzain inh noDet 25µM
Cc1nc2ccn(Cc3cccs3)c(=O)c2cc1C(=O)Nc1ccccc1	none
O=C1N/C(=N\N=C\c2cccs2)SC1Cc1ccc(Cl)cc1 (stereo not given)	Cruzain inh noDet 2.5µM
Oc1ccc2ccccc2c1C1Nc2cccc3cccc(c23)N1	Cruzain inh noDet inconclusive
O=C(COC(=O)c1ccc(Cl)c(S(=O)(=O)N2CCc3ccccc3C2)c1)Nc1ncc(Cl)cc1Cl	Cruzain inh noDet 20µM
COc1cc(OC)c2c(-c3cccc(-c4ccc(CO)cc4)c3)cc(=O)oc2c1	none
NC(=S)N/N=C/c1ccccc1OCCSc1ccc(Cl)cc1	Cruzain Triton 1.4µM, Cruzain inh noDet 1µM
C/C(=N/NS(=O)(=O)c1ccc(Cl)cc1)c1cccc(NC(=O)c2ccc(Cl)cc2Cl)c1	Cruzain inh noDet 25µM
O=C(Cn1ncc2ccsc2c1=O)N1CCN(c2ccccc2F)CC1	none
COc1ccc(N2CC(NC(=O)CCc3ccccc3)CC2=O)cc1OC (stereo not given)	none
COc1ccc(OC)c(/C=N/NC(=O)Cc2nc3ccccc3[nH]2)c1	Cruzain Triton 22µM, Cruzain inh noDet inconclusive
Cc1ccc(C)c(SCC(=O)OCC(=O)Nc2ncc(C(F)(F)F)cc2Cl)c1	Cruzain Triton inconclusive
CC(C)[C@H](NC(=O)OCc1ccccc1)C(=O)OCC(=O)Nc1c(F)cccc1F	Cruzain Triton 14µM, Cruzain inh noDet inconclusive
Cc1ccc(C)c(N2CCN(C(=O)c3ccc(-c4nc(COc5ccccc5)c(C)o4)cc3)CC2)c1	none
COc1ccccc1NS(=O)(=O)c1cc([N+](=O)[O-])ccc1N/N=C/c1sc(N2CCOCC2)nc1-c1ccccc1	Cruzain inh noDet 6.3µM
CCOc1ccc(CCNC(=O)CSc2nc3ccccc3nc2Cc2ccc(C)cc2)cc1OCC	none
CCc1ccc(-c2csc(NC(=O)COC(=O)CCc3nc4ccccc4s3)n2)cc1	Cruzain inh noDet 13µM
COc1cccc(N2CCN(S(=O)(=O)c3cn(C)c(C)n3)CC2)c1	none
N=c1oc2ccccc2cc1-c1nc(-c2ccccc2)cs1	Cruzain inh noDet inconclusive
COc1ccc(C(=O)NC(=S)N2CCCCC2)cc1[N+](=O)[O-]	none
N#CC(CC(=O)O)=C(c1ccccc1)c1ccccc1	none
Cc1ccc(-c2nnc(Nc3ccc(C(N)=O)cc3)c3ccccc23)cc1S(N)(=O)=O	none
O=C(N=Nc1c(O)[nH]c2ccc(Br)cc12)c1cc(-c2cccc3ccccc23)n[nH]1	Cruzain inh noDet 10µM
Cc1ccc(C)c(N2CCN(S(=O)(=O)c3ccc(-c4coc(C)n4)cc3)CC2)c1	none
CCOc1ccccc1C(=O)Nc1ccc(S(=O)(=O)Nc2ncccn2)cc1	none
COC(=O)CSc1nnc([C@H](Cc2ccccc2)NC(=O)OC(C)(C)C)o1	none
O=C(COC(=O)CNC(=O)c1ccc(Cl)cc1)Nc1ccc2c(c1)OCCO2	Cruzain Triton 14µM, Cruzain inh noDet 10µM
Cc1cc(C)nc(NC(=NCCc2c[nH]c3ccccc23)NC(=O)Nc2ccc(Cl)c(Cl)c2)n1	Cruzain inh noDet 7.9µM
O=C1N/C(=N/N=C/c2ccccc2)SC1(c1ccccc1)c1ccccc1	Cruzain inh noDet 4µM
COc1ccc(NC(=O)COC(=O)c2ccc(OCc3ccc(Cl)cc3Cl)c(OC)c2)c(OC)c1	Cruzain inh noDet inconclusive
Cc1ccc(Cl)cc1N1CCN(S(=O)(=O)c2ccc3c(c2)CCCN3C(=O)C2CCC2)CC1	none
OCc1ccncc1.OCc1ccncc1.[Cl][Pt]([Cl])([Cl])[Cl]	none
O=C(CSc1ncc2c(n1)-c1cc(Cl)ccc1N(Cc1ccccc1)S2(=O)=O)NCc1ccccc1	Cruzain inh noDet 16µM
O=C(Cc1cccc([N+](=O)[O-])c1)NCc1nc2cccnc2n1Cc1ccc(F)cc1	none
CC1O[C@@H](O[C@@H]2C(O)C[C@H](O[C@@H]3C(O)C[C@@H](OC4CC[C@@]5(C)C6CC(O)[C@@]7(C)C(C8=CC(=O)OC8)CC[C@@]7(O)C6CC[C@@H]5C4)OC3C)OC2C)CC(O)[C@H]1O (stereo not given in full)	Cruzain inh noDet inconclusive
Cn1c(=O)nc2n(Cc3ccccc3)c3ccccc3cc-2c1=O	Cruzain Triton inconclusive
COc1ccc(/C=N/NC(=O)c2nn(-c3ccccc3)c(=O)c3c(N)scc23)cc1	Cruzain inh noDet 20µM
COc1ccccc1N1CCN(C(=O)c2nn(-c3ccc(C)cc3)c(=O)n(C)c2=O)CC1	Cruzain inh noDet inconclusive
CSc1nc(C)c(C(=O)Nc2ccccc2)c(C)c1C#N	none
O=C(Nc1ccccc1)c1ccc(Nc2c([N+](=O)[O-])cc([N+](=O)[O-])c3ccccc23)cc1	Cruzain inh noDet 10µM
CCOC(=O)c1ccc(NC(=O)c2oc3c(c2C)-c2nn(Cc4ccccc4Cl)cc2CC3)cc1	none
COc1cc(-c2nc(-c3ccc(NC(=O)c4ccc5c(c4)OCO5)cc3)no2)cc(OC)c1OC	Cruzain inh noDet inconclusive
C=C(C)Cn1c(SCC(=O)c2ccc(OC)cc2)nc2sc3c(c2c1=O)CCCC3	none
c1ccc2sc(Nc3nc4cc5c(cc4s3)OCO5)nc2c1	Cruzain inh noDet 25µM
Cc1ccc(-c2nc(S(=O)(=O)c3ccccc3)c(N3CCN(c4ccccc4)CC3)o2)cc1	none
COc1ccccc1[C@H]1C(c2ccc(F)cc2)=NN(c2ccccc2)[C@@H]1CO	Cruzain inh noDet 31.6µM
O=C(O)CCC(O)=C1S(=O)(=O)OCCOS1(=O)=O	none
COc1cccc(CNC(=O)C2CCC(CNS(=O)(=O)c3ccc(Br)s3)CC2)c1 (stereo not given)	none
CCOc1cc(/C=N/NC(=O)CSc2nnc(C)s2)ccc1OCc1ccccc1Cl	none
O=C(Nc1ccccc1)c1ccc(NCC2CCCO2)c([N+](=O)[O-])c1 (stereo not given)	none
COC(=O)c1ccc(C(=O)Nc2cc(Cl)ccc2Cl)cc1NC(=O)c1ccc(N(C)C)cc1	Cruzain inh noDet 3.2µM
COC(=O)c1ccccc1NC(=O)CSc1nc(O)cc(=O)n1C1CCCC1	Cruzain inh noDet inconclusive
CCOC(=O)c1ccc(N2C(=O)c3n[nH]c(-c4ccco4)c3C2c2ccccc2OC)cc1 (stereo not given)	Cruzain inh noDet inconclusive
O=C1CC(N2C(=O)/C(=C/C=C/c3ccccc3)SC2=S)C(=O)N1c1ccccc1 (stereo not given)	Cruzain inh noDet 16µM
O=C(COC(=O)CCC1CCCC1)Nc1ccc(Cl)cn1	none
